Screens (PubChem BioAssay)
Only some compounds are listed: those with a hit (about 2.1% of all), similar ones and a draw of the others.
FUS yeast rescue: FUS proteinopathy suppression in yeast; S. cerevisiae FUS-expressing, growth rescue, OD600, 24 h; Potency, µM (series often up to 76.6 µM), actives largely listed as activators; 390,000 tested, 0.24% active;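 also: plate controls were DMSO vehicle for no effect and reference control for full effect; nearly all actives have a fitted effect of over 55% in size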
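Steps: raffinose overnight preculture; dilution to OD 0.005 in 2% galactose minimal medium; compound addition (concentration series); 24hr at 30C, 99% humidity; absorbance read at 600 nm.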
Abeta rescue: restores growth of yeast expressing A-beta42 peptide; yeast expressing A-beta42, growth rescue, OD600, 48 h; response scale: 0% DMSO, 100% iron-clioquinol control; Potency, µM (doses to about 46.1 µM), most hits filed as activators; 410,000 tested, 0.063% active; AID 1347071; also: nearly all actives have a fitted effect of over 55% in size
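Yeast growth medium received pinned compounds, then yeast cells expressing toxic A-beta were added; plates incubated at 30 C for 48 hr. Growth read as absorbance at 600 nm, normalized to DMSO and equimolar FeCl3 plus clioquinol controls.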
aSyn rescue: rescues yeast growth from alpha-synuclein toxicity; Yeast expressing alpha-synuclein, growth rescue, BacTiter-Glo, 24 h; 370,000 tested, 0.14% active; Potency, µM (titrated, usually from 46.1 µM), inactives show at the top dose growth rescue (activation), usual class: activators; AID 652106; also: % of control where 0% means no effect; nearly all actives have a fitted effect of over 65% in size
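Galactose-induced alpha-syn yeast (OD600=0.02, raffinose-pregrown) + pinned cpd, 24 hr, 30 deg C; growth by BacTiter-Glo luminescence. Growth restoration scores as activation.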
TDP43 rescue: rescues yeast growth from TDP-43 toxicity. TDP-43 expressing yeast growth rescue, BacTiter-Glo, 24 h. Potency, µM (top dose mostly 46.1 µM), for inactives: top-dose growth rescue (activation), most hits filed as activators. 410,000 tested, 1.8% active. AID 652104; also: % of control where 0% means no effect; nearly all actives have a fitted effect of over 50% in size
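Galactose-induced TDP-43 yeast, OD600=0.02, compound pinned; 24 hr, 30 deg C; BacTiter-Glo luminescence for growth. Inhibitors of TDP-43 toxicity read as activators.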
* marks the source's active call; other numbers are inactive results; i = inactive; ? = inconclusive; · = no result given; [ ] = remark or other dose. Calls follow the shape of the dose curve; as a rule, active = well fitted curve in the direction sought with a large enough effect; inconclusive = small, poorly fitted or top-dose-only effect, or another doubt; inactive = no such curve, though single readings can be large; an effect the other way counts as inactive or inconclusive. Potency is read from the fitted curve at half-maximal effect.

SMILES	FUS yeast rescue	Abeta rescue	aSyn rescue	TDP43 rescue
Nn1c(SCC(=O)N2c3ccccc3Sc3ccc(Cl)cc32)nnc1-c1cc(-c2ccc(F)cc2)n[nH]1	14µM*	·	·	·
NC(=S)NN=Cc1nccc2ccccc12	i	?	20µM*	21%
COc1ccc(NC(=O)c2cc(-c3cc(F)ccc3OC(C)C)n[nH]2)cc1OC	i	i	2%	35µM*
O=C(CSCc1ccccc1Cl)N1CCN(c2ccc(Cl)cc2)CC1	?	i	·	16µM*
O=S1(=O)C=CCN1Cc1cn(Cc2cccc(C(F)(F)F)c2)nn1	i	·	·	·
C/C=C(\C)NNC(=O)Cc1ccc(OC)cc1	·	·	6%	·
Cc1c(C(=O)c2ccc3c(c2)OCO3)ccc2c1OCO2	·	i	5%	18µM*
CCCCCCC(=O)Nc1ccc(C(=O)N/N=C/c2cccnc2)cc1	28µM*	i	-1%	-6%
O=C(COC(=O)c1ccc2ncsc2c1)NCc1ccccc1Cl	i	i	23%	20µM*
CCc1ccc(OC(=O)CN2C(=O)c3ccccc3C2=O)cc1	i	i	12%	16µM*
Fc1cccc(NCc2cccn2-c2nnc(N3CCOCC3)s2)c1	i	i	22µM*	19%
Cc1ccsc1/C=N/NC(=O)CSCc1ccc(Cl)cc1	i	i	?	14µM*
Cc1cccc(C)c1Nc1nnc(SCc2nc3ccccc3s2)s1	·	i	6%	14%
CC(C)(C)C(=O)C1=C(O)C(=O)N(Cc2ccccc2)C1c1ccccc1Cl (stereo not drawn)	i	i	12%	13µM*
N/C(=N\OC(=O)c1ccncc1)c1cccc([N+](=O)[O-])c1	i	i	5%	?
COc1cccc(C(O)c2nc(-c3cc(F)cc(F)c3)cs2)c1 (stereo not drawn)	i	?	?	16µM*
CCc1ccc(-c2nc3c(=O)n(C)c(=O)nc-3n(CC)n2)cc1	·	·	-83%	·
COc1ccc(C(=O)/C=C/C(=O)N(Cc2ccc(F)cc2)C(C(=O)NC2CCCCC2)c2ccncc2)c(O)c1 (stereo not drawn)	·	i	25µM*	20µM*
Clc1ccc(-c2nc3c4ccccc4ccn3c2Cc2cccc(Cl)c2)cc1	i	i	9%	6%
Nc1nc(Nc2ccccc2)nc(NCc2ccco2)c1[N+](=O)[O-]	i	i	10%	20µM*
Cc1ccccc1-c1nc(NCC2CC2)nc2ccsc12	i	i	-24%	?
CC(C)(C)C(c1nc2ccccc2[nH]1)n1c(-c2cccc(S(C)(=O)=O)c2)nc2ccccc21 (stereo not drawn)	i	i	3%	8%
O=C(OC12CCCN(C1)/C(=C/c1ccc(Cl)cc1)C2)c1ccc(Cl)cc1 (stereo not drawn)	i	·	·	·
COc1ccc(OC)c(S(=O)(=O)N2CCC(c3ccncc3)CC2)c1	i	i	·	0%[9.22 µM]
O=S1(=O)CC2c3ccc(F)cc3CN2CN1CCc1ccccc1 (stereo not drawn)	i	·	·	·
SMILES	FUS yeast rescue	Abeta rescue	aSyn rescue	TDP43 rescue
COc1ccc(-n2cc(-c3ccccc3)c3c(NC4CCCCC4)ncnc32)cc1	i	i	·	-3%
Cc1ccc(S(=O)(=O)NCCC(=O)OCc2ccc([N+](=O)[O-])cc2)cc1C	i	i	0%	20µM*
COc1cccc(NC(=O)CN2CCSc3ccccc32)c1	i	i	12%	22µM*
O=C(NCCc1ccccc1)c1ccc(-c2ccccc2C(F)(F)F)o1	i	i	-4%	22%
CC(C)[C@@H]1Cc2[nH][nH]c(=O)c2[C@H](c2ccc(F)cc2)O1	i	i	-9%	11µM*
COc1ccc(-c2nc(SCC(=O)c3ccc(OC)c(Br)c3)n[nH]2)cc1	i	i	·	-2%
O=C(Cc1ccc(Br)cc1)NO	·	·	-2%	·
Cc1ccc(S(=O)(=O)NNC(=O)c2ccc(C(=O)N(c3ccccc3)c3ccccc3)cc2)cc1	·	·	4%	·
CN=c1sc2c(n1C)C(=O)c1ccccc1C2=O	·	i	3%	11µM*
CCC(C(=O)N1CCN(c2cc(Cl)ccc2C)CC1)n1nc(C)n2c(cc3occc32)c1=O (stereo not drawn)	?	i	·	10%
CCn1c(=O)cc(OCC(=O)N2CCN(c3ccc(C)cc3)C(C)C2)c2ccccc21 (stereo not drawn)	i	i	·	?
